# Most compounds without a hit are left out; they make up all but 7.4% or so of the library.
# FLuc modulator = inhibits or activates purified firefly luciferase, miR-21 counter-screen; P08659; 360,000 tested, 6.9% active; AID 588342; purified FLuc, Km substrates, luminescence inhibition; Potency, µM (top dose mostly 57.5 µM), usual class: inhibitors; further: nearly all actives have a fitted effect of over 55% in size
# Target sequence (P08659 whole entry, looked up): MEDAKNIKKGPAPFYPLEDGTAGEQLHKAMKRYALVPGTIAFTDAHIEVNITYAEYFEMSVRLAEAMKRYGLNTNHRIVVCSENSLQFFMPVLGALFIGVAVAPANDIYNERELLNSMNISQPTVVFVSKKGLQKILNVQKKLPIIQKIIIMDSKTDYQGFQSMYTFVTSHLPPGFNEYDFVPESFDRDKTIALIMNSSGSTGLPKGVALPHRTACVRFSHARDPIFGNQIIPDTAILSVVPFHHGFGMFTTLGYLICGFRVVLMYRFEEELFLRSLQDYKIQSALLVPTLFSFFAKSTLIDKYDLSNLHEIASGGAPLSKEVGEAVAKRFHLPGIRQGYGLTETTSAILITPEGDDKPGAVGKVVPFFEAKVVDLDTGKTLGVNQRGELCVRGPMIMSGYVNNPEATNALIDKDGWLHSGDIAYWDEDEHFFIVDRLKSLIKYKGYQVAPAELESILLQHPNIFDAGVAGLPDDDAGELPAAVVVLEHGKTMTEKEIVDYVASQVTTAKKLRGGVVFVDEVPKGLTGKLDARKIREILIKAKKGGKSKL
#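 Purified P. pyralis luciferase (10nM final) with 10uM D-luciferin and 10uM ATP (Km levels) in 50mM Tris acetate pH 7.5, 10mM Mg acetate, 0.01% Tween-20, 0.05% BSA; qHTS 6-point titration, ~60 µM downward; luminescence read.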
# SMN2 splice enh = enhancers of SMN2 splice variant expression; Potency, µM (series often up to 46.1 µM), usual class: activators; 210,000 tested, 2.8% active; AID 1458; HEK293 SMN2-luciferase splicing reporter, luminescence, 30-36 h; further: nearly all actives have a fitted effect of over 55% in size
#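 HEK293 cells carry an SMN2 minigene-luciferase reporter in which exon 7 inclusion puts luciferase in frame. Cells were seeded at 2000 cells/well, attached for 10-12 hours, then exposed to compounds for 30-36 hours at 37C before ONE-Glo luminescence.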
# ELG1 genotoxic = genotoxicity induction in ELG1-luciferase HEK293T cells; HEK293T ELG1-luciferase reporter, luminescence, 16 h; Potency, µM (doses to about 46 µM), most hits filed as activators; 330,000 tested, 1.3% active; AID 504466; further: nearly all actives have a fitted effect of over 60% in size
#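 Step 1: seed 2,000 HEK293T ELG1-luciferase cells per well. Step 2: add compound or DMSO, incubate 16 hr at 37 °C. Step 3: ONE-Glo, 30 min at room temperature, read luminescence.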
# NPC1 promoter act = activators of NPC1 promoter | Huh7 NPC1 promoter luciferase reporter, 24 h | Potency, µM (highest dose often 9.22 µM), most hits filed as activators | 320,000 tested, 2.4% active; further: nearly all actives have a fitted effect of over 60% in size
#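 In 1536-well qHTS, Huh7 cells harboring an NPC1 promoter–luciferase construct received compound for 24 h; activation was quantified by luminescence following luciferase reagent addition.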
# Rab9 prom act = Rab9 promoter activation | 320,000 tested, 2.8% active | AID 485297 | Huh7 Rab9 promoter-luciferase reporter, luminescence, 24 h | Potency, µM (highest dose often 9.22 µM), hits mostly activators; further: nearly all actives have a fitted effect of over 60% in size
#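 Cells were plated at 1500 per well in reduced-serum medium with 10% FBS and left 2 h. Compound in DMSO was then added for 24 h at 37 °C. Reporter signal was read by luminescence after 10 min with luciferase detection reagent.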
# Luc counter = counter-screen: inhibitors of Kinase-Glo firefly luciferase | Q27757 | Kinase-Glo luciferase, ATP luminescence, 8 min | Potency, µM (highest dose often 38.3 µM), most hits filed as inhibitors | 200,000 tested, 0.28% active | AID 1379; further: nearly all actives have a fitted effect of over 60% in size
#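 Substrate mix (final 50 mM imidazole pH 7.2, 50 mM KCl, 7 mM MgCl2, 10 uM ATP, 0.01% Tween 20, 0.05% BSA) plus pin-tool compound, then Kinase-Glo detection mix; 8 min ambient, luminescence read.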
# A number is an active result; n = inactive; u = inconclusive; x = no result given; [ ] = another dose, or the depositor's remark. The call rests on the fitted dose curve; in most records, active means well fitted curve in the direction sought with a large enough effect; inconclusive means small, poorly fitted or top-dose-only effect, or another doubt; inactive means no such curve, though single readings can be large; an effect the other way counts as inactive or inconclusive.
SMILES,FLuc modulator,SMN2 splice enh,ELG1 genotoxic,NPC1 promoter act,Rab9 prom act,Luc counter
c1ccc2c(CN3CCCCCC3)c[nH]c2c1,17µM,x,u,n,u,n
CN(C)C(=O)Oc1ccc(OCc2nc3ccccc3[nH]2)cc1,1.5µM,7.1µM,u,u,0.45µM,11µM
O=c1[nH]c(=S)[nH]c(O)c1N=Nc1ccc(OC(F)F)cc1,5.4µM,13µM,u,u,2µM,n
COc1ccccc1-n1c(-c2ccccc2Br)nc2ccccc2c1=O,n,x,n,n,n,x
C=C1CC[C@H](O)C/C1=C/C=C1\CCC[C@]2(C)[C@@H]([C@H](C)CCCC(C)C)CC[C@@H]12,x,n,x,x,x,n
Cc1ccc(N2CCN(C(=O)C3CCC(CNS(=O)(=O)c4ccc(Br)s4)CC3)CC2C)cc1 (configuration not stated),n,n,x,x,x,x
COc1ccccc1-n1c(-c2ccc(C)cc2)nc2ccccc2c1=O,13µM,x,n,n,n,x
COc1ccc(-c2cc(=Nc3cccc(C(=O)O)c3)c3cc(C)ccc3o2)cc1,9.5µM,x,5.8µM,n,u,n
CNC(=O)Oc1cccc(-c2cn3cc(OC(=O)NC)ccc3n2)c1,3.8µM,13µM,21µM,3.5µM,u,n
O=C(O)CBr,x,n,x,x,x,x
Cc1cc(/C=C2\C(=O)NC(=O)N(c3ccccc3)C2=O)c(C)n1-c1ccc(C(=O)O)c(Cl)c1,n,x,n,n,n,x
CC1=NN(c2ccccc2)C(=O)C1/C=C1\C(=O)NC(=O)N(c2ccc(C)c(C)c2)C1=O (configuration not stated),15µM,n,n,n,n,n
COc1cccc(NC(=O)CCc2nc(-c3ccc(C(C)(C)C)cc3)no2)c1,2.7µM,n,x,x,x,x
Cc1ccc(-c2nn(Cc3ccccc3)cc2C=O)cc1,19µM,u,n,u,3.5µM,n
Oc1ccc(Cl)cc1CN1CCN(Cc2ccccc2)CC1,u,n,n,n,n,n
C[C@@H](O)CN(CCN(C[C@@H](C)O)C[C@@H](C)O)C[C@@H](C)O.O=[N+]([O-])O.[Cu],x,n[9.22 µM],x,x,x,n[7.66 µM]
N#Cc1c(/N=C/c2ccc(O)cc2O)sc2c1C1CCN2CC1,6µM,n[1.84 µM],n,n,n,n
CCOc1ccc(-c2cn3c(n2)sc2cc(C(=O)N4CCCC(C)C4)ccc23)cc1 (configuration not stated),4.3µM,n,x,x,x,x
Nc1nc2c(ncn2[C@@H]2O[C@H](CO)[C@@H](O)[C@@H]2O)c(=[SH+])[nH]1.O=[N+]([O-])c1ccc(O)[c]([Hg])c1,x,n[9.22 µM],x,x,x,2.8µM
O=c1[nH]c(=O)n(CC2CCCO2)c(O)c1/C=C1\C=Nc2ccccc21 (configuration not stated),17µM,n,n,n,n,n
O=c1[nH]c(=S)[nH]c(O)c1N=Nc1cc2c(cc1[N+](=O)[O-])OCO2,u,n,n,n,n,n
CCOc1ccc(C(=O)Nc2cccc(C(=O)OCc3cc(=O)n4nc(C5CC5)sc4n3)c2)cc1,1.9µM,x,x,x,x,x
O=C(Nc1ccc(F)cc1)Oc1ccc[nH]c1=O,19µM,x,n,n,n,x
O=C(c1cc(-c2ccccc2)nc2ccccc12)N1CCC2(CC1)OCCO2,u,n,n,n,n,n
O=C(N/N=C/c1c(O)n(C2CCCCC2)c(=S)[nH]c1=O)c1ccccc1,n,x,u,n,n,x
SMILES,FLuc modulator,SMN2 splice enh,ELG1 genotoxic,NPC1 promoter act,Rab9 prom act,Luc counter
O=C1NC(=O)N(c2ccc(Br)cc2)C(=O)/C1=C/c1ccsc1,u,x,n,n,n,x
COC(=O)[C@H]1C(=O)[C@H](C(=O)OC)[C@@H]2CC[C@H]1N2C,x,n[9.22 µM],x,x,x,n[7.66 µM]
Cc1cc(C)cc(NC(=O)Cn2cc(C(=O)c3cccs3)c3ccccc32)c1,n,n,x,x,x,x
N=C1/C(=C\c2ccc(OC(=O)c3ccccc3Cl)cc2)C(=O)N=C2SC(N3CCOCC3)=NN12,24µM,x,n,n,n,x
COc1ccc(C(=O)C(C)(C)NO)cc1,n,n,n,n,n,n
COC[C@H]1OC(=O)c2coc3c2[C@@]1(C)C1=C(C3=O)[C@H]2CCC(=O)[C@@]2(C)C[C@H]1OC(C)=O,x,x,x,x,x,n
Cc1ccc2ccccc2c1C,x,n,x,x,x,x
O=c1[nH]c(=S)[nH]c(O)c1N=Nc1ccc2c(c1)OCO2,4.8µM,n,u,u,2.8µM,u
O=C(/C=C/c1ccccc1)C1C(=O)c2ccccc2C1=O,0.38µM,10µM,n,4µM,2.2µM,n
O=C(O)c1cc[c]([Hg][S]c2ncnc3nc[nH]c23)cc1,x,n[9.22 µM],x,x,x,n[7.66 µM]
CCCCC/C=C\C/C=C\C/C=C\C/C=C\CCCC(=O)N[C@H](C)CO,x,n,x,x,x,n
O=C1NC(=O)C(=Cc2cc3c(cc2[N+](=O)[O-])OCO3)C(=O)N1,n,n,n,n,n,n
O=c1cc(-c2ccc(O)c(O)c2)oc2cc(O)cc(O)c12,24µM,8.9µM,u,n,n,n
Cc1cc(/C=C2/C(=O)NC(=O)N(C)C2=O)c(C)n1-c1ccccc1,1.1µM,n,n,n,n,n
Cc1ccc(Sc2ccc(C=C3C(=O)N(C)C(=O)N(C)C3=O)o2)cc1,15µM,n,n,n,n,n
Nc1nc(=S)c2ncn([C@H]3O[C@@H](CO)[C@@H](O)[C@@H]3O)c2[nH]1,x,n,x,x,x,n
O=c1[nH]c(=O)n(-c2ccccc2F)c(O)c1/C=C1\C=Nc2ccccc21,17µM,x,n,n,n,x
O=[As](O)(O)c1ccc2nc3cc([As](=O)(O)O)ccc3nc2c1,x,n[9.22 µM],x,x,x,n[7.66 µM]
O=c1[nH]c(=S)[nH]c(O)c1N=Nc1ccc2c(c1)OCCO2,0.85µM,x,u,u,2.5µM,x
Nc1cnn(-c2ccccc2)c(=O)c1Cl,n,x,n,n,n,x
[N-]=[N+]=[N-],x,n,x,x,x,x
CCS(=O)(=O)C1=NN2C(=N)/C(=C\c3ccc(OC(=O)c4ccco4)cc3)C(=O)N=C2S1,u,x,n,n,n,x
COc1cc(/C=C/c2nc3ccccc3c(=O)n2-c2cccc(O)c2)ccc1O,u,x,n,n,n,x
CN1CCN(C(=O)COc2ccc3ccccc3c2)CC1,n,x,n,n,n,x
O=C1NC(=O)N(c2ccc(F)cc2)C(=O)/C1=C/c1ccsc1,19µM,n,n,n,n,n
CC[C@]1(O)CC(O[C@@H]2CC(N(C)C)C(O)C(C)O2)c2c(cc3c(c2O)C(=O)c2c(O)cccc2C3=O)C1C(=O)OC (some centres not stated),x,0.79µM,x,x,x,n
Cc1ccc(Cn2cc(C=O)c(-c3ccc(F)cc3)n2)cc1,u,x,n,n,n,x
O=C(O)[C@@H](Br)[C@H](Br)C(=O)O,x,n[9.22 µM],x,x,x,n[7.66 µM]
Nc1ccccc1C(=O)OCC(=O)N1CCc2ccccc21,9.5µM,n,9.2µM,u,2.5µM,n
O=c1[nH]c(=S)[nH]c(O)c1N=Nc1cccc(S(=O)(=O)N2CCOCC2)c1,n,x,n,n,n,x

# Screens (PubChem BioAssay)
